High-throughput results as filed in PubChem.
Rows were chosen to be rich in hits. Some 7.5% of all compounds tested hit in one or more screens of this group.
SMN2 splice enh – enhancers of SMN2 splice variant expression; HEK293 SMN2-luciferase splicing reporter, luminescence, 30-36 h; Potency, µM (titrated, usually from 46.1 µM), for the others: at the highest dose activity change, positive = activation, hits mostly activators; 210,000 tested, 2.8% active; further: % of control where 0% means no effect; nearly all actives have a fitted effect of over 55% in size
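HEK293 cells carry an SMN2 […]–luciferase reporter in which exon 7 inclusion puts luciferase in frame. Cells were plated 10-12 h before compound addition, then incubated 30-36 h at 37C. ONE-Glo luminescence was read; sodium butyrate at 4.5 mM final served as control.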
Rab9 prom act – activators of Rab9 promoter; 320,000 tested, 2.8% active; Potency, µM (top dose mostly 9.22 µM), inactives show at the highest dose activation, negative = inhibition, hits mostly activators; Huh7 Rab9 promoter-luciferase reporter, luminescence, 24 h; further: % of control where 0% means no effect; nearly all actives have a fitted effect of over 60% in size
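Luminescence from Amplite-detected luciferase (10 minutes, ambient) reports Rab9 promoter activation. Before that, stable Rab9-luciferase Huh7 cells (1500/well, reduced-serum OP-MEM I plus 10% FBS) were exposed to compound for 24 hours at 37C.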
FLuc modulator – firefly luciferase modulation, counter-screen for miR-21 project; purified FLuc, Km substrates, luminescence inhibition; Potency, µM (series often up to 57.5 µM), for inactives: top-dose activity change, negative = inhibition, actives largely listed as inhibitors; 360,000 tested, 6.9% active; AID 588342;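 further: plate controls were vehicle for no effect and reference inhibitor for full effect; nearly all actives have a fitted effect of over 55% in size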
Target sequence (P08659 whole entry, looked up): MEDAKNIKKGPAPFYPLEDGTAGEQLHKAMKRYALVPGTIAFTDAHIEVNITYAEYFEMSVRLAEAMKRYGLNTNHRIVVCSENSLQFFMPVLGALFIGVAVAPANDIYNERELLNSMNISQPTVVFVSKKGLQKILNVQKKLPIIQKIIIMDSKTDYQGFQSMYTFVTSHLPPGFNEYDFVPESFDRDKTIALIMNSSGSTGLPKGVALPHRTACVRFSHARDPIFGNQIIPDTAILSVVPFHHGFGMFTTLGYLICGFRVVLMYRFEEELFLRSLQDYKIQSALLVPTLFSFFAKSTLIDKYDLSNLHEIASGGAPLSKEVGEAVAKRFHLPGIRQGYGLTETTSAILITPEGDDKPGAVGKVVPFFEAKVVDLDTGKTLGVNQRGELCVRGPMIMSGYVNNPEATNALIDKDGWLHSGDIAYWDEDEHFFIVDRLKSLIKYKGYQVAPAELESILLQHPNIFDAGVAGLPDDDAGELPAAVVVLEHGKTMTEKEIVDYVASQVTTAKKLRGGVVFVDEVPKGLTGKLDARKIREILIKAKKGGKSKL
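Purified P. pyralis luciferase (10nM final) with 10uM D-luciferin and 10uM ATP (Km levels) in 50mM Tris acetate pH 7.5, 10mM Mg acetate, 0.01% Tween-20, 0.05% BSA; qHTS 6-point titration, ~60 µM downward; luminescence read.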
ELG1 genotoxic – induces genotoxicity in HEK293T cells with luciferase-tagged ELG1. HEK293T ELG1-luciferase reporter, luminescence, 16 h. Potency, µM (series often up to 46 µM), for inactives: at the highest dose activity change, positive = activation, usual class: activators. 330,000 tested, 1.3% active; further: % of control where 0% means no effect; nearly all actives have a fitted effect of over 60% in size
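Cells (2,000/well) expressing the ELG1-luciferase fusion are dosed by pin tool and kept 16 hr at 37 °C, 5% CO2. Signal comes from ONE-Glo luciferase reagent after 30 min at room temperature.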
NPC1 prom act – activates the NPC1 promoter; Huh7 NPC1 promoter luciferase reporter, 24 h; Potency, µM (highest dose often 9.22 µM), for inactives: top-dose activation, actives largely listed as activators; 320,000 tested, 2.4% active; AID 485313; further: % of control where 0% means no effect; nearly all actives have a fitted effect of over 60% in size
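Luminescence read-out of NPC1 promoter-driven luciferase in stably transfected Huh7 cells; compounds delivered in DMSO and left 24 h at 37C, 5% CO2, qHTS titration format.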
* = called active by the depositor; u = inconclusive; x = no result given; [ ] = dose if it differs, or a comment. The call rests on the fitted dose curve; in most records, active means well fitted curve in the direction sought with a large enough effect; inconclusive means small, poorly fitted or top-dose-only effect, or another doubt; inactive means no such curve, though single readings can be large; an effect the other way counts as inactive or inconclusive. Potency means the concentration at half of the fitted maximal effect.

SMILES	SMN2 splice enh	Rab9 prom act	FLuc modulator	ELG1 genotoxic	NPC1 prom act
Cc1cnc(NC(=O)CCc2ccccc2)s1	x	9%	u	u	-14%
CC(=O)NN1C(=O)/C(=C\c2ccc(C)cc2)SC1=S	-18%	0%	u	-1%	-1%
COc1ccc(CCNC(=O)c2ccc3ccccc3n2)cc1	x	22%	u	18µM*	6%
N#C/C(=C/c1ccc(O)c(O)c1)c1nc2ccccc2[nH]1	x	-5%	6.7µM*	18%	0%
Nc1ccc(-c2cc(N)n(-c3ccccc3)n2)cc1	u	u	u	9%	0%
COc1c(OC(C)=O)ccc(/C=C/c2ccc3cccc(OC)c3n2)c1[N+](=O)[O-]	23%	21%	12µM*	6%	22%
CN(C)c1ccc(NC(=O)Nc2cccc(Cl)c2)cc1	13µM*	1.8µM*	1.3µM*	u	2.2µM*
COc1ccc(/C=C2\SC(=O)N(CCC(=O)N3CCCCC3CCO)C2=O)cc1 (centres undefined)	x	-1%	9.5µM*	-2%	-4%
Cc1oc2cc3c(C(=O)N4CCCCC4)c(C)oc3cc2c1C(=O)N1CCCCC1	-36%	u	11µM*	u	18%
NC(N)=NC(=O)c1nc(Cl)c(N)nc1N	-32%	3%[46.1 µM]	2%	0%	1%[46.1 µM]
CCS(=O)(=O)Nc1ccc2[nH]c(=O)[nH]c2c1	4%	0%	-1%	3%	-6%
Cc1ccc(OCc2nnc(-c3ccccc3)o2)cc1	25%	x	17µM*	x	x
CC(=O)c1ccc(Nc2nc3ccccc3nc2NS(=O)(=O)c2cccs2)cc1	x	-4%	19µM*	-14%	0%
CCc1ccc(NC(=O)c2cc(-c3ccc4c(c3)OCO4)on2)cc1	x	-4%	-4%	3%	-5%
COc1cc(-c2[nH]ncc2CN2CCSCC2)cc(OC)c1OC	x	-8%	2%	18µM*	0%
CN(C)CCCNc1ncnc2nc[nH]c12	1%[9.22 µM]	x	x	x	x
COc1cccc(-n2c(-c3cccc(F)c3)nc3c(cnn3-c3ccc(C)cc3)c2=O)c1	-13%	x	-5%	x	x
Cc1nn(-c2cccc(Cl)c2)c(Cl)c1/C=N/NC(=O)c1cccs1	x	17%	0%	u	4%
CC(C)OP(=O)(c1ccc(N(C)C)cc1)C(O)c1ccc(N(C)C)cc1 (centres undefined)	x	1%	u	0%	-3%
Cc1cc(C(=O)NNC(=S)NC2CCCCC2)cs1	x	1.3µM*	2%	11%	u
C=CCNc1oc(/C=C/c2ccccc2)nc1C#N	11µM*	2.2µM*	4.8µM*	u	2.5µM*
O=C(NC1CCS(=O)(=O)C1)c1ccc(-c2ccc(Br)cc2)o1 (centres undefined)	-32%	5%	u	5%	5%
CC(C)c1nnc(NC(=O)CCC(=O)Nc2ccccc2)s1	x	1%	1%	0%	-3%
O=C(NNC(=O)c1cccc2ccccc12)c1ccc2c(c1)OCO2	x	u	u	18%	27%
O=C(COC(=O)c1cc(-c2cccs2)nn1-c1ccccc1)Nc1ccc(F)c([N+](=O)[O-])c1	-14%	4%	-2%	0%	5%
CCOc1ccc2nc(N3CCCCCC3)sc2c1	7.9µM*	1µM*	1.1µM*	u	1.1µM*
CN(C)c1ccc(/C=N/NC(=O)c2ccc(NC(=O)c3ccccc3)cc2)cc1	x	12%	-17%	8%	1%
COc1ccc(-c2cc(C(=O)Nc3ccc(S(=O)(=O)Nc4ncccn4)cc3)c3ccccc3n2)cc1	x	3%	4.8µM*	15%	4%
CCN(C(=O)CSc1n[nH]c(N)n1)C1CCCCC1	x	x	x	-2%	x
CC(C)(C)NC(=O)c1nc2ccccc2s1	-12%	4%	-26%	5%	17%
